Assay outcomes deposited in PubChem BioAssay by National Center for Advancing Translational Sciences (NCATS).
A selection: hits, their analogues and other compounds. The true share with any hit is near 1%.
gsp antagonist – qHTS for Antagonists of gsp, the Etiologic Mutation Responsible for Fibrous Dysplasia/McCune-Albright Syndrome: qHTS | gsp-mutant cells, cAMP HTRF, 30 min | Potency, µM (highest dose often 76.9 µM), without a hit: at the highest dose activity change, negative = inhibition, most hits filed as inhibitors | 340,000 compounds, 0.4% hits | AID 624288, 2012; calls by dose curve; cell line not stated here;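 also: intracellular cAMP measured with PDE inhibitor Ro 20-1724 present during compound exposure; potency is read from the fitted curve at half-maximal effect; % is scaled to controls: 0 for no effect and ±100 for the full control effect; nearly all actives have a fitted effect of over 65% in size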
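HTRF cAMP measurement after 30 min RT detection following 30 min, 37C compound treatment alongside […] (added as 300 uM solution) in G418-selected cells seeded at 2000/well and grown 16–24 h.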
gsp agonist – qHTS for Agonist of gsp, the Etiologic Mutation Responsible for Fibrous Dysplasia/McCune-Albright Syndrome: qHTS | gsp mutant cells, cAMP HTRF, 30 min | Potency, µM (doses to about 76.9 µM), inactives show top-dose activation (cAMP increase), usual class: activators | 340,000 compounds, 0.13% hits | AID 624287, 2012; active = well fitted activation curve with a large enough effect; inconclusive = small, poorly fitted or top-dose-only effect, or another doubt; inactive = no such curve, though single readings can be large or run the other way; cell line not stated here;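 also: phosphodiesterase inhibitor Ro 20-1724 added with compounds to block cAMP breakdown; potency is read from the fitted curve at half-maximal effect; nearly all actives have a fitted effect of over 60% in size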
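Cells stably selected in G418 were plated at 2000/well, grown 16-24 hr, then given compounds in DMSO with the PDE inhibitor […] (300 uM solution added) for 30 min at 37C; cAMP was read by HTRF.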
RXFP1 antagonist – qHTS Assay for Antagonists of the Relaxin Receptor RXFP1; Relaxin receptor 1 (Homo sapiens), Q9HBX9; HEK293-RXFP1, relaxin-stimulated cAMP HTRF, 30 min; hits give low values; activity change, negative = inhibition, % at 57.5 µM; 350,000 compounds, 0.59% hits; AID 1259400, 2018;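 active = activity change of -60% or lower, but not beyond a set lower limit; inconclusive = change between -60% and -40%, or beyond the set limit; inactive = change above -40%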; also: % is scaled to controls: 0 for no effect and ±100 for the full control effect
Target sequence (Q9HBX9 whole entry, looked up): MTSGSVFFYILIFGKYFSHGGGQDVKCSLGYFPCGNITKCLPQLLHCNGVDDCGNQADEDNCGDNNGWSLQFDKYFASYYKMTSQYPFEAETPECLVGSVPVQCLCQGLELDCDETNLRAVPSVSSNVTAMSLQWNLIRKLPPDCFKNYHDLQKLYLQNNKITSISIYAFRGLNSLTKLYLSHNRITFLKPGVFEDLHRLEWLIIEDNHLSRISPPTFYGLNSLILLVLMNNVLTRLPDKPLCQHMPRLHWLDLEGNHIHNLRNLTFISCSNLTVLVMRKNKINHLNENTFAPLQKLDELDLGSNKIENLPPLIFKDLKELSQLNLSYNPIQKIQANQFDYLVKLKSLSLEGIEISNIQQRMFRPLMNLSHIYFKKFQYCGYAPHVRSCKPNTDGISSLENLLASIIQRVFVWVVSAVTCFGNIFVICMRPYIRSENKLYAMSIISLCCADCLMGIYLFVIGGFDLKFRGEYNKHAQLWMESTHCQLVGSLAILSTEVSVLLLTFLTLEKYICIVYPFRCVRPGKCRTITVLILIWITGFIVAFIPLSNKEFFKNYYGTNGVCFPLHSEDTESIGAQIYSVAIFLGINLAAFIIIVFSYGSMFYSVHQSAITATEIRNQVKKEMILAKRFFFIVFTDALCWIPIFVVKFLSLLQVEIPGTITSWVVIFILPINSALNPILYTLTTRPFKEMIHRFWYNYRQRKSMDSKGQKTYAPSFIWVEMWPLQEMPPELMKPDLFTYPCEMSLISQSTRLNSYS
TSHR antag – Antagonists of the Thyroid Stimulating Hormone Receptor: HTS campaign. Thyrotropin receptor (Homo sapiens), P16473. TSHR-expressing cells, TSH-stimulated cAMP HTRF, 2 h; hits give low values. activity change, negative = inhibition, % at 11.5 µM. 330,000 compounds, 0.2% hits. AID 504810, 2011;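 active = activity change below a set negative limit, meaning inhibition stronger than a set level, cut at about -70% in these data; inconclusive = activity change between two set negative limits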; also: % is scaled to controls: 0 for no effect and ±100 for the full control effect
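Competitive HTRF cAMP read-out (cryptate anti-cAMP antibody, cAMP-d2; 30 min, room temperature) in freshly harvested TSHR cells. Compounds added before TSH at EC80 (4nM final), followed by 2 hours' incubation at 37 deg C.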
RXFP1 ag – qHTS Assay for Agonists of the Relaxin Receptor RXFP1. HEK293T-RXFP1 cAMP TR-FRET, 30 min; response scale: percent of porcine relaxin response, buffer zero. Potency, µM (top dose mostly 57.5 µM), for inactives: at the top dose activation, actives largely listed as activators. 370,000 compounds, 0.3% hits. AID 2676, 2010; active = well fitted activation curve with a large enough effect; inconclusive = small, poorly fitted or top-dose-only effect; also: potency is read from the fitted curve at half-maximal effect; % is scaled to controls: 0 for no effect and ±100 for the full control effect; nearly all actives have a fitted effect of over 60% in size
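HEK293T cells stably expressing RXFP1 were pretreated with the PDE4 inhibitor Ro 20174, exposed to compounds for 30 min at 37C, lysed, and cAMP was read by TR-FRET. Data normalized to buffer (basal) and 29 nM porcine relaxin (100%).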
* hit, by the source's call; [ ] = remark or other dose.

How did CCOC(=O)COc1ccc(S(=O)(=O)NCc2cccnc2)cc1 do in these assays?
gsp antagonist: -5%; gsp agonist: 14%; RXFP1 antagonist: -13; TSHR antag: -5; RXFP1 ag: 2%

Results for COc1cc(C2c3cc4c(cc3OC(N3CCCCC3)C2C)OCO4)cc(OC)c1O (stereo not given) ?
gsp antagonist: 9%; gsp agonist: inconclusive; RXFP1 antagonist: -5

What do the screens show for `CCCCNc1c(-c2cccc(-c3ccc(OC)cc3)c2)nc2cc(C)ccn12`?
gsp antagonist: 32µM*; gsp agonist: inconclusive; TSHR antag: -22

What do the screens show for `CC1=NNC(=O)/C1=C\c1cn(-c2ccccc2)nc1-c1cccs1`?
gsp antagonist: 94%; gsp agonist: 1%; RXFP1 antagonist: inconclusive; TSHR antag: -5; RXFP1 ag: 4%

What do the screens show for `O=C(Cc1ccccc1)N/N=C/c1cc(Br)cc(Cl)c1O`?
gsp antagonist: -13%; gsp agonist: 12%[15.4 µM]; RXFP1 antagonist: -63*; TSHR antag: 7; RXFP1 ag: 10%

How did O=C(CN1C(=O)C(=O)N(CCC2=CCCCC2)C1=O)c1c[nH]c2ccccc12 do in these assays?
gsp antagonist: -19%; gsp agonist: 18%[15.4 µM]; RXFP1 antagonist: -66*

What do the screens show for `N#CC(C#N)=C1C=CC=CN1/C(=C\c1ccco1)C(=O)c1ccc(-c2ccccc2)cc1`?
gsp antagonist: 19%; gsp agonist: -13%; RXFP1 antagonist: -35; TSHR antag: -44; RXFP1 ag: -1%

What do the screens show for `O=C(Cn1cc(S(=O)(=O)N2CCN(c3ccccc3F)CC2)c2ccccc2c1=O)Nc1cccc(C(F)(F)F)c1`?
RXFP1 ag: 4%

Results for Nc1ncnc2c1ncn2C1OC(CO)C(O)C1O (stereo not given) ?
gsp antagonist: 10%; gsp agonist: 2%; RXFP1 antagonist: 1; TSHR antag: 5; RXFP1 ag: 14µM*

How did O=C(NC(NC(=S)Nc1c(Cl)cccc1Cl)C(Cl)(Cl)Cl)c1cccc([N+](=O)[O-])c1 (stereo not given) do in these assays?
gsp antagonist: 35µM*; gsp agonist: -12%; RXFP1 antagonist: -38; TSHR antag: -25; RXFP1 ag: -2%

Results for CSc1nnc(NC(=O)c2nc(S(=O)(=O)Cc3cccc(C)c3)ncc2Cl)s1 ?
gsp antagonist: 40µM*; gsp agonist: -9%[15.4 µM]; RXFP1 antagonist: -73*; TSHR antag: inconclusive; RXFP1 ag: 2%

What do the screens show for `COc1ccc(-c2nc(-c3ccccc3)c(-c3ccc(O)cc3)[nH]2)cc1`?
RXFP1 antagonist: -104*; RXFP1 ag: 2%

Results for CCc1cc2c(cc3c(=O)n(CCCC(=O)NCc4cccc(Br)c4)ncn32)s1 ?
RXFP1 antagonist: -6; RXFP1 ag: inconclusive

What do the screens show for `N#Cc1nc(COc2ccc(-c3ccccc3)cc2)oc1NCCCN1CCOCC1`?
gsp antagonist: 2%; gsp agonist: 0%; RXFP1 antagonist: -62*; TSHR antag: -9; RXFP1 ag: 1%

What do the screens show for `CN(C)S(=O)(=O)c1ccc(N2CCCC2)c(C(=O)OCC(=O)N2CCN(c3ccccc3)CC2)c1`?
gsp antagonist: 5%; gsp agonist: 5%; RXFP1 antagonist: -13; TSHR antag: 3; RXFP1 ag: -1%

Results for CCOc1ccc(C(=O)Nc2ccc3oc(-c4ccncc4)nc3c2)cc1 ?
RXFP1 antagonist: -9; RXFP1 ag: 24%

How did CCN(C(=O)c1ccco1)c1nnc(-c2ccc(OC)cc2)s1 do in these assays?
gsp antagonist: -1%; gsp agonist: 32µM*; RXFP1 antagonist: -14; TSHR antag: -19; RXFP1 ag: inconclusive

How did CN(C)CCCN(C(=O)c1ccc2c(c1)CCCC2)c1nc2c(F)cccc2s1 do in these assays?
gsp antagonist: 5%; gsp agonist: 18%[15.4 µM]; RXFP1 antagonist: -74*; TSHR antag: -3; RXFP1 ag: 2%

How did O=C(Cc1ccc(F)cc1)Nc1nc(-c2ccc(F)cc2)cs1 do in these assays?
gsp antagonist: 0%; gsp agonist: -10%[15.4 µM]; RXFP1 antagonist: inconclusive; TSHR antag: 3; RXFP1 ag: 0%

What do the screens show for `CN(C)CCCNC(=S)NCC(c1ccc(Cl)cc1Cl)c1c[nH]c2ccccc12` (stereo not given)?
gsp antagonist: 9%; gsp agonist: 12%[15.4 µM]; RXFP1 antagonist: -61*; TSHR antag: 4; RXFP1 ag: 2%

What do the screens show for `CCOc1ccc(Cn2nnc(C(=O)NCc3ccc(OC)cc3)c2N)cc1`?
gsp antagonist: -23%; gsp agonist: -38%; TSHR antag: 1; RXFP1 ag: 32µM*

What do the screens show for `CCCCc1nc2cc(C(=O)NCc3cn(C)nc3C)ccc2o1`?
gsp antagonist: 35µM*; gsp agonist: 7%; RXFP1 antagonist: 8; TSHR antag: -19; RXFP1 ag: 3%

How did CCOC(=O)c1ccccc1NC(=O)CSc1nc2ncccc2[nH]1 do in these assays?
RXFP1 antagonist: -2; RXFP1 ag: 6%

How did COc1ccccc1CNS(=O)(=O)c1cc(CN2C(=O)c3cccnc3C2=O)ccc1OC do in these assays?
gsp antagonist: 1%; gsp agonist: inconclusive; RXFP1 antagonist: 6; TSHR antag: 3; RXFP1 ag: inconclusive

How did CCn1c(=O)c2sccc2n2c(CCCC(=O)NCCc3ccc(S(N)(=O)=O)cc3)nnc12 do in these assays?
gsp antagonist: 18%; gsp agonist: inconclusive; RXFP1 antagonist: 15; TSHR antag: 7; RXFP1 ag: 27%

What do the screens show for `CCCCN(C)CCn1c(=S)[nH]c2cc(OCC)c(OCC)cc2c1=O`?
gsp antagonist: -7%; gsp agonist: -68%; RXFP1 antagonist: 5; TSHR antag: 11; RXFP1 ag: -1%

Results for CC(=O)Oc1ccc2nc(/C=C/c3ccccc3)oc(=O)c2c1 ?
gsp antagonist: -2%; gsp agonist: -32%; RXFP1 antagonist: -15; TSHR antag: -78*; RXFP1 ag: -2%

Results for CCOC(=O)N1CCN(C(=O)CCc2ccccc2)CC1 ?
gsp antagonist: -3%; gsp agonist: 3%; RXFP1 antagonist: 0; TSHR antag: -128*; RXFP1 ag: -1%

How did CC1=NNC(=O)/C1=C\c1cn(-c2ccccc2)nc1-c1ccc(F)cc1 do in these assays?
gsp antagonist: -2%; gsp agonist: -9%[15.4 µM]; RXFP1 antagonist: -61*; TSHR antag: -5; RXFP1 ag: 0%

How did CCOc1ccccc1NC(=O)c1cc2ccc3cccnc3c2[nH]1 do in these assays?
RXFP1 antagonist: 6; RXFP1 ag: 2%

Results for O=C(O)CCN1C(=O)/C(=C/c2cn(-c3ccccc3)nc2-c2cccs2)SC1=S ?
gsp antagonist: 35µM*; gsp agonist: 3%; RXFP1 antagonist: 6; TSHR antag: -2; RXFP1 ag: 2%
